± gives the standard deviation.
Key:
[1] = system: MILI (PIWIL2) piRISC loaded with L1MC piRNA (26 nt); test: pre-steady-state target cleavage rate (min^-1); guide: L1MC piRNA 5'p-UAACUAAAUACUAUGCAAGCUGUAGG; higher = faster piRNA-guided slicing of the target
Procedure, shortened: (§1)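 The pre-steady-state cleavage rate was obtained by Cleave-'n-Seq with a burst-and-steady-state fit. A transcribed, DNA-blocked target RNA library (0.1 nM) was mixed with 1 nM active affinity-purified piRISC carrying one synthetic guide, with or without 500 nM GTSF1 partner protein, in HEPES–potassium acetate buffer at 33 °C for 0–8 or 0–960 min. Uncleaved targets were sequenced and normalised to depth and to weakly complementary targets, with three trials pooled and k3 capped at 0.0001 min^-1.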

[2] = system: EfPiwi piRISC loaded with L1MC piRNA (26 nt); test: pre-steady-state target cleavage rate (min^-1); auxiliary factor: 500 nM Ephydatia muelleri Gtsf1; guide: L1MC piRNA 5'p-UAACUAAAUACUAUGCAAGCUGUAGG; MIWI and MILI are mouse PIWI proteins and EfPiwi is from a freshwater sponge; tags in brackets are library labels; higher = faster piRNA-guided slicing of the target
Procedure, shortened: as §1

[3] = auxiliary factor: 500 nM mouse GTSF1
[4] = auxiliary factor: none (no GTSF1)

Sequence | pre-steady-state target cleavage rate [1, 3] | pre-steady-state target cleavage rate [1, 4] | pre-steady-state target cleavage rate [2]
UCCUCCUACAGCUCGCAUAGUAUUUAGUUA | 0.288 ± 0.019 | 0.0109 ± 0.0027 | 0.0845 ± 0.019
UCCUGCUACAGCAUUGCAUAGUAUUUAGUUA | 0.286 ± 0.02 | 0.0108 ± 0.0036 | 0.00946 ± 0.0029
UCCUGGUACAGUUUGCAUAGUAUUUAGUUA | 0.254 ± 0.02 | 0.0161 ± 0.005 | 0.00421 ± 0.0025
UCCUGGAACAGCUUGGAUAGUAUUUAGUAA | 0.198 ± 0.023 | 0.00431 ± 0.0019 | 0.00371 ± 0.002
UCCUGCUACAGCUUGGAUAGUAUUUAGUAA | 0.214 ± 0.032 | 0.00334 ± 0.0025 | 0.00465 ± 0.0017
UCCUGGAUGUCGUCUGCAUAGUAUUUAGUUA | 0.106 ± 0.015 | 0.00397 ± 0.0027 | 0.00907 ± 0.0032
UCCUGGAACAGCUUGCCUAGUAUUUAGUUA | 0.248 ± 0.015 | 0.00673 ± 0.0024 | 0.0399 ± 0.013
UCCUGGUACACCUUGCAUAGUAUUUAGUAA | 0.182 ± 0.043 | 0.00413 ± 0.0031 | 0.00351 ± 0.0028
UCCUCCUACAGCUUGCAAAGUAUUUACUUA | 0.0765 ± 0.013 | 0.0033 ± 0.0019 | 0.00282 ± 0.0024
UCCUGGAUCAGCUUGCAUAGUAUGUAGUUA | 0.202 ± 0.018 | 0.00457 ± 0.0024 | 0.0171 ± 0.0042
UCCUGCUACAGCUUGCAUAGUAUUUAGUGA | 0.193 ± 0.033 | 0.00299 ± 0.0027 | 0.00567 ± 0.0019
UCCUGGUACAGCUUGACAUAGUAUUUAGUUA | 0.231 ± 0.025 | 0.00764 ± 0.0035 | 0.0102 ± 0.003
UCCUGGAUGAGUUUGCAUAGUAUUUAGUUA | 0.17 ± 0.023 | 0.0059 ± 0.0028 | 0.0219 ± 0.006
UCCUGGUGACAGCUUGCAUAGUAUUUAGUUA | 0.507 ± 0.044 | 0.0285 ± 0.0085 | 0.0328 ± 0.01
UCCUGCUUACAGCUUGCAUAGUAUUUAGUUA | 0.451 ± 0.043 | 0.0088 ± 0.0032 | 0.0638 ± 0.015
UCCUGGAUGAGCUUGCAUAGUAUUUAGUUUA | 0.184 ± 0.02 | 0.0105 ± 0.0031 | 0.0215 ± 0.0067
UCCUGCUACAGCUUUCAUAGUAUUUAGUUA | 0.188 ± 0.021 | 0.00503 ± 0.0022 | 0.00701 ± 0.0022
UCCUGGUACAGCUUGCUUACUAUUUAGUUA | 0.0679 ± 0.012 | 0.00375 ± 0.0027 | 0.00704 ± 0.0031
UCCUGGAUCAGGUUGCAUAGUAAUUAGUUA | 0.152 ± 0.015 | 0.00739 ± 0.0017 | 0.012 ± 0.005
UCCUGGUACGGCUUGCAUAGUAUUUAGUUA | 0.195 ± 0.03 | 0.0133 ± 0.0047 | 0.00921 ± 0.0043
UCCUGCUACAGCUUGCAUAGUAUUUAGUCUA | 0.116 ± 0.02 | 0.00343 ± 0.0029 | 0.00636 ± 0.0024
UCCUCCUACAGCUUGCACAGUAUUUAGUUA | 0.19 ± 0.017 | 0.00767 ± 0.0021 | 0.0475 ± 0.013
UCCUGGUACAGCUUGCAUAGUAUUCUAGUUA | 0.353 ± 0.088 | 0.00551 ± 0.0045 | 0.0044 ± 0.003
UCCUGGUACAUCUUGCAUAGUAUUUAGUUA | 0.237 ± 0.018 | 0.00962 ± 0.0032 | 0.0254 ± 0.01
UCCUGGAACAGCUUGCAUAGUAAUUUAGUUA | 0.14 ± 0.012 | 0.00593 ± 0.0025 | 0.00753 ± 0.0023
UCCUGCAACAGCUUGCAUAGUUUUUAGUUA | 0.0613 ± 0.0099 | 0.00354 ± 0.0029 | 0.00727 ± 0.0019

— the supplement of paper PMC10338343
